Results taken from a collection of fitness landscapes (doi:10.1016/j.celrep.2020.107928).
Over roughly 81,000 sequences, “one-hybrid fitness for binding parS DNA” has its median near -0.17; the highest 2% begin near 0.51. The sample as a whole holds a higher share of the highest values than the screen did.

B1: Caulobacter ParB omega fusion; a variant is named by its letters at X, in order, B8GW30 (parent)
chain: MESVVVGEPGMSEGRRGLGRGLSALLGEVDAAPAQAPGEQLGGSREAPIEILQRNPDQPRRTFREEDLEDLSNSIREKGVLQPILVRPSPDTAGEYQIVAGERAWRAAQRAGLKTVPIMVRELDDLAVLEIGIIENVQRADLNVLEEALSYKVLMEKFERTQENIAQTIGKSXSHVANXMRLLXLPDEVQSYLVSGELTAXHARAIAAAADPVALAKQIIEGGLSVRETEALARKAPNLSAGKSKGGRPPRVKDTDTQALESDLSSVLGLDVSIDHRGSTGTLTITYATLEQLDDLCNRLTRGI

Variants of: B1
Assay: one-hybrid fitness for binding parS DNA (scaled: cognate 1, non-cognate 0); higher = stronger binding
Conditions: with parS DNA site
Summary of the method: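 On M9-minus-histidine containing 0.1 mM IPTG and 5 mM 3-AT, E. coli USO cells with a HIS3 reporter, site 19 bp from the promoter, grew 48 hours at 37°C to select Caulobacter ParB libraries randomised at four specificity codons. Plasmids from before and after were Illumina-sequenced, with three replicate libraries pooled and variants under 10 reads left out. Fitness is the log change in variant-to-wild-type read ratio, rescaled against cognate and non-cognate.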

Variant	one-hybrid fitness for binding parS DNA
DRTR	≤ 0.2
QHDH	≤ 0.2
KIRG	≤ 0.2
MVRP	≤ 0.2
RAAF	0.242
RAFH	0.204
RAAK	≤ 0.2
RAAT	0.909
RAFT	0.847
RAFD	≤ 0.2
CANR	≤ 0.2
WEPV	≤ 0.2
HEHL	≤ 0.2
CTTW	≤ 0.2
FEAS	≤ 0.2
DTFA	≤ 0.2
DTAA	≤ 0.2
RTFA	0.592
RTAA	0.579
QTHE	≤ 0.2
PSQT	≤ 0.2
QCPA	≤ 0.2
YTPS	≤ 0.2
KLFA	≤ 0.2
RLAA	0.582
DLAA	≤ 0.2

Variant	one-hybrid fitness for binding parS DNA
NLAA	≤ 0.2
RLFA	0.606
DLFA	≤ 0.2
IAKG	≤ 0.2
FVAR	≤ 0.2
RFPC	0.424
NFIG	≤ 0.2
RFPG	0.502
RFWS	0.836
RFWP	≤ 0.2
RFIH	≤ 0.2
RFID	≤ 0.2
RFIS	0.777
RFIP	≤ 0.2
RFWN	≤ 0.2
RFIC	0.657
RFIG	0.685
EHMG	≤ 0.2
LHVL	≤ 0.2
AIIN	≤ 0.2
FIYG	≤ 0.2
PRHT	≤ 0.2
KCHS	≤ 0.2
KAGT	≤ 0.2
QCPW	≤ 0.2
RFYD	≤ 0.2

Variant	one-hybrid fitness for binding parS DNA
RFPD	≤ 0.2
RFRN	0.429
RFRS	0.954
RFPH	≤ 0.2
RFRD	≤ 0.2
RFYP	≤ 0.2
RFYS	1.01
RFLN	0.415
RFLS	0.997
RFLD	≤ 0.2
RFPS	0.551
PVIC	≤ 0.2
MHEG	≤ 0.2
VPDG	≤ 0.2
LNYC	≤ 0.2
HRFQ	≤ 0.2
VPPW	≤ 0.2
RFPA	≤ 0.2
RFIA	0.373
RFQA	0.579
KFQA	≤ 0.2
DFQA	≤ 0.2
NFRA	≤ 0.2
RFYA	0.578
RFRA	0.602
SFRA	≤ 0.2

Variant	one-hybrid fitness for binding parS DNA
RFCA	0.518
ANER	≤ 0.2
NGTK	≤ 0.2
GATP	≤ 0.2
TTRY	≤ 0.2
HALT	≤ 0.2
WTPL	≤ 0.2
KHYV	≤ 0.2
QFRS	≤ 0.2
NFWT	≤ 0.2
RFHT	0.853
RFGT	0.775
RFDR	≤ 0.2
RFHD	≤ 0.2
DFHT	≤ 0.2
DFDT	≤ 0.2
RFWT	0.649
RFGP	≤ 0.2
RFDT	0.693
NFGT	≤ 0.2
RFWD	≤ 0.2
FTEL	≤ 0.2
WFGR	≤ 0.2
AVPM	≤ 0.2
IHAA	≤ 0.2
GDDN	≤ 0.2

Variant	one-hybrid fitness for binding parS DNA
RFIT	0.508
RFRH	0.219
RFCR	≤ 0.2
RFPT	0.376
RFSN	0.377
RFYT	0.801
SFCT	≤ 0.2
RFCT	0.725
RFRT	0.9
RFST	0.841
NFST	≤ 0.2
NFRT	≤ 0.2
SRLA	≤ 0.2
RPYM	≤ 0.2
QLWS	≤ 0.2
QWRP	≤ 0.2
YTDG	≤ 0.2
VYTC	≤ 0.2
AQSP	≤ 0.2
FRLV	≤ 0.2
MRTY	≤ 0.2
RFQP	≤ 0.2
RFLP	≤ 0.2
RFNP	≤ 0.2
RFNN	0.411
RFNT	0.862

Variant	one-hybrid fitness for binding parS DNA
RFQT	0.8
DFLT	≤ 0.2
RFLT	0.75
RFQD	≤ 0.2
WYGN	≤ 0.2
YMRM	≤ 0.2
YQRV	≤ 0.2
AIED	≤ 0.2
TPRA	≤ 0.2
QTSF	≤ 0.2
AAYQ	≤ 0.2
WMAR	≤ 0.2
RVLY	0.508
RVVY	0.413
RVDY	0.427
RVKY	0.664
RVRY	0.583
RCLY	0.49
RVYY	0.495
TIST	≤ 0.2
CHTY	≤ 0.2
TCYR	≤ 0.2
QKCY	≤ 0.2
